A selection: hits, their analogues and other compounds. The true share with any hit is near 21%.
DT40 TDP1 no CPT: qHTS for Inhibitors of human tyrosyl-DNA phosphodiesterase 1 (TDP1): qHTS in cells in absence of CPT | DT40 Tdp1-/- hTDP1 cells, no CPT, ATP luminescence, 48 h | Potency, µM (titrated, usually from 46.2 µM), for the others: top-dose activity change, negative = growth inhibition, actives largely listed as inhibitors | 420,000 tested, 15% active; further: potency means the concentration at half of the fitted maximal effect; on the % scale 0 is the no-effect control and ±100 the full control effect; nearly all actives have a fitted effect of over 55% in size
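Cells were dispensed at 400 per well, compounds added by pin tool, plates incubated ≥48 hr at 37 °C, then CellTiter-Glo added for 30 min at room temperature before luminescence reading. Line: DT40 Tdp1-/- complemented with hTDP1; camptothecin omitted.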
IL-1B inflam inh: qHTS for Inhibitors of Inflammasome Signaling: IL-1-beta AlphaLISA Primary Screen; THP-1 LPS/ATP IL-1B secretion, AlphaLISA, 16 h; active compounds read low; activity change, % at 57.5 µM; AID 743279, 2014; 360,000 tested, 4.7% active; in the data active means activity change below about -50%; inconclusive means mostly about -30% to -49%; further: on the % scale 0 is the no-effect control and ±100 the full control effect
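Secreted IL-1B measured by AlphaLISA bead assay after 16 h compound exposure of THP-1 cells; compounds (final up to 57.5 uM) added 1 h before LPS (250 ng/mL) and ATP (1.25 mM) stimulation; lower signal means less secretion.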
D3 antag: qHTS of D3 Dopamine Receptor Antagonist: qHTS; D(3) dopamine receptor (Homo sapiens), P35462; D3R cells, DiscoveRx beta-arrestin luminescence, antagonist mode; active compounds read low; max response, negative = inhibition, %; 360,000 tested, 2.5% active; AID 652054, 2013; in the data active means max response below about -50%; inconclusive means no clear call, values can overlap the other calls; further: on the % scale 0 is the no-effect control and ±100 the full control effect
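Cells expressing the human receptor were seeded at 1500 cells/well, incubated overnight at 37 degrees C in 5% CO2, then exposed to library compounds with dopamine controls for 90 minutes at 37 degrees C before luminescent detection.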
ClpP mod: qHTS Assay for Activators of ClpP; purified B. subtilis ClpP, FRET peptide cleavage, 20 min; 340,000 tested, 1.9% active; Potency, µM (doses to about 57.5 µM), inactives show at the highest dose activity change, negative = active; ATP-dependent Clp protease proteolytic subunit (Bacillus subtilis (strain 168)), P80244; active means well fitted falling curve with a large enough effect; inconclusive means small, poorly fitted or top-dose-only effect; inactive means no such curve, though single readings can be large or run the other way; further: potency means the concentration at half of the fitted maximal effect; the source files actives as falling curves though it sought activators and does not explain the sign; nearly all actives have a fitted effect of over 65% in size
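FRET quenching reversal measured ClpP activation: 10 microg/mL B. subtilis ClpP at pH 8 with the FRET-FV decapeptide, read at 430 nm after 320 nm excitation. The 20-min minus 0-min signal was scaled between DMSO/no-enzyme wells and ADEP (5.8 microM final).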
TDP1 cell CPT: qHTS for Inhibitors of human tyrosyl-DNA phosphodiesterase 1 (TDP1): qHTS in cells in presence of CPT; Potency, µM (highest dose often 46.2 µM), without a hit: at the top dose activity change, negative = growth inhibition, usual class: inhibitors; 420,000 tested, 12% active; chicken DT40 Tdp1-/-;hTDP1 cells + 20 nM CPT, ATP luminescence, 48 h; further: potency means the concentration at half of the fitted maximal effect; on the % scale 0 is the no-effect control and ±100 the full control effect; nearly all actives have a fitted effect of over 55% in size
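Cell growth measured by CellTiter-Glo luminescence after a minimum 48 h, 37 C compound exposure with 20 nM CPT in Tdp1-knockout DT40 cells stably expressing hTDP1, seeded 400/well; qHTS titration format.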
DRD3 agonist: qHTS of D3 Dopamine Receptor Agonist: qHTS | max activation, % | D(3) dopamine receptor (Homo sapiens), P35462 | D3R DiscoveRx beta-arrestin cells, luminescence, 90 min | 410,000 tested, 0.58% active | AID 652048, 2013; in the data active means max activation above about 30%; further: 0% is about no effect
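Agonist-mode cell screen: cells plated at 1500/well and incubated overnight at 37 °C, then exposed to library compounds for 90 min at 37 °C. Detection reagent was added for 30–60 min at room temperature, and luminescence was read.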
* = called active by the depositor; i = inactive; u = inconclusive; x = not tested or not shown; ! = not active in a repeat. Unless noted, the call rests on the fitted dose curve; in most records, active means well fitted inhibition curve with a large enough effect; inconclusive means small, poorly fitted or top-dose-only effect; inactive means flat fitted curve, though single readings scatter.

SMILES | DT40 TDP1 no CPT | IL-1B inflam inh | D3 antag | ClpP mod | TDP1 cell CPT | DRD3 agonist
Cc1ccc(-c2ccc(CCC(=O)O)n2-c2cccc(C(=O)O)c2)cc1 | 23% | -4 | 11 | -10% | 4% | -4
CC1CCCCN1C(=O)c1ccc2c(c1)N(Cc1ccc(F)cc1)C(=O)c1ccccc1S2(=O)=O (configuration not stated) | 18µM* | x | x | -2% | u | -10
Cc1ccc(Cc2c(-c3ccccc3)nc3cc(C)ccn23)cc1 | 18µM* | 20 | 16 | 4% | 16µM* | -2
CCN(CC)C(=O)c1sc2c(c1C)c(=O)n(-c1ccc(C)c(C)c1)c(=O)n2Cc1cccc(Cl)c1 | u | x | x | 2% | 21µM* | -19
COc1ccc(/C=N\NC(=O)c2ccccc2Br)cc1COc1c(F)c(F)cc(F)c1F | 16µM* | -25 | 8 | -2% | u | 28
CC(=O)N1CCC2(CC1)CCN(c1ccccn1)CC2 | -26% | x | x | x | 0% | x
CSCCC(NS(=O)(=O)c1cccc(C(F)(F)F)c1)C(=O)N1CCN(C(=O)c2ccco2)CC1 (configuration not stated) | 9% | 12 | 9 | -1% | -8% | 5
COc1ccc(CNC(=O)C(C)n2nc(C)c3sc4ccccc4c3c2=O)cc1OC (configuration not stated) | 6.5µM* | x | x | -1% | 6.5µM* | -7
CCCn1c(CN2CCN(C(C)=O)CC2)nc2cc(S(=O)(=O)N(C)C)ccc21 | u | 20 | -16 | x | 0% | -6
Cc1ccc(C(=O)Nc2ccc3c(c2)CCC3)cc1 | -6% | u | -15 | 1% | -15% | -7
c1coc(CNc2ncnc3[nH]ncc23)c1 | u | 15 | -2 | -4% | 11µM*! | -17
Cc1ccc(NC(=O)CCC(=O)c2ccc(F)cc2)cc1Cl | -4% | 14 | 0 | 25µM* | 1% | -14
Cc1cc(C)c(Nc2ncnc(N)n2)c(C)c1 | 8% | 0 | 13 | -3% | 3% | 7
COc1ccc(Cl)c(-c2cc(C(=O)NCc3ccco3)[nH]n2)c1 | -23% | -30 | -22 | -1% | -23% | -7
CCCCCn1c(=O)[nH]c2cc(C(=O)N3CCN(c4ccccc4F)CC3)ccc2c1=O | 15µM* | 28 | -19 | 1% | u | -3
NCCc1nc2cccnc2n1-c1ccccc1 | -5% | x | x | -2% | -16% | 4
Cc1nn(-c2ccccc2)c(-c2ccccc2[N+](=O)[O-])c1CC#N | 16µM* | 10 | 12 | -2% | u | 5
Cn1c(N)c(C(=O)CNC2CCCCC2)c(=O)n(C)c1=O | -7% | -3 | -24 | 0% | -12% | -2
Cc1cc(OCc2cc(C(=O)NC(C)c3cnn(C)c3)no2)cc(C)c1Cl (configuration not stated) | 16µM* | -9 | -4 | 1% | 18µM* | -2
CC1CCN(C(=O)Cn2c(-c3cccs3)cc3cc(Cl)ccc32)CC1 | u | x | x | 35µM* | 16µM* | 5
CCC1Nc2ncnc(N3CCCCC3)c2N(Cc2ccc(Br)cc2)C1=O (configuration not stated) | -26% | -1 | -53* | -1% | u | -21
COc1cc(NC(=O)CSc2nnc3ccc(-c4cccnc4)nn23)cc(OC)c1 | 6% | 12 | 38 | 1% | -2% | 4
CCOc1cc(/C=C2\COc3ccccc3C2=O)cc(Br)c1OCC(=O)N(C)C | 4.6µM* | -103* | u | x | 3.7µM* | -5
Cc1ccc(/C=C2/Sc3ccccc3N(CC(=O)NCCCOC(C)C)C2=O)cc1 | u | u | 12 | 79% | u | 1
COc1ccc(-c2cc(=O)c3c(O)c(OC)c(OC)c(OC)c3o2)cc1 | u | 26 | 18 | 5% | u | 12
SMILES | DT40 TDP1 no CPT | IL-1B inflam inh | D3 antag | ClpP mod | TDP1 cell CPT | DRD3 agonist
Cc1nc(N)ncc1CCC1OCCO1 | -12% | 4 | 24 | -17% | 2% | -2
Cc1cccc(C)c1NC(=S)N(CCN1CCCCCC1)Cc1ccco1 | 18µM* | -21 | u | x | u | -21
CC(C)(C)OC(=O)N1CCC(c2c(C(=O)NCC3CCN(C4CCCC4)C3)cnn2-c2ccc(F)cc2)CC1 (configuration not stated) | u | u | -9 | -1% | u | 2
O=C(NCCCn1ccnc1)c1ccc(-c2ccccc2)cc1 | u | -9 | 22 | -1% | u | 3
Cc1ccc(S(=O)(=O)CCC(=O)N2CCN(c3ccc([N+](=O)[O-])cc3)CC2)cc1 | 10µM* | -13 | -7 | -4% | 18µM* | 4
O=C(COc1cccc(Br)c1)N/N=C1\CCCc2ccccc21 | -9% | 4 | -17 | x | -8% | -8
N/C(=N\OC(=O)N1CCOCC1)c1ccc(Br)cc1 | u | -21 | -3 | 0% | 21µM* | -1
Cc1cc(NC(=O)c2cccc(C)c2[N+](=O)[O-])no1 | -1% | -3 | 5 | 0% | 11% | -1
COc1cccc(-c2nc(N3CCC(C)CC3)c3ccccc3n2)c1O | 21µM* | 13 | 36 | 1% | 18µM* | 1
CCC(CC)C(=O)N1CCc2cc(OC)c(OC)cc2C1COc1ccc2c(C)cc(=O)oc2c1 (configuration not stated) | 16µM* | x | x | 0% | u | 6
O=C1c2ccccc2C(=O)N1CC#CCN1CCN(C(c2ccccc2)c2ccccc2)CC1 | u | -12 | -88* | 1% | u | -18
CCN(CC)c1ccc(C(=O)NNC(=O)CCNC(=O)c2ccccc2)cc1 | -21% | 0 | 27 | -2% | -13% | -16
CC(=O)NC12CC3CC(C1)CC(C(=O)Oc1ccc(N(C)S(=O)(=O)c4cc(C)ccc4C)cc1)(C3)C2 | 16µM* | -25 | -9 | x | u | 1
CC(N)c1csc(Nc2ncccn2)n1 (configuration not stated) | u | 1 | 7 | -1% | -11% | 1
O=C1CNC(=O)/C(=C/c2ccco2)N1 | -9% | -15 | -27 | x | 33% | -11
COc1cc(/C=C2\SC(N)=NC2=O)ccc1OCC(=O)Nc1ccccc1C | 9.2µM* | 9 | -1 | 4% | u | 0
Cc1csc(NC(=O)NCC2CCCC(CNC(=O)Nc3nc(C)cs3)C2)n1 (configuration not stated) | u | -6 | -3 | x | u | 4
